# Reference: PubChem BioAssay (EPA / NIEHS)
# “And” between values parts separate entries of the source, which are not always exact repeats. Equal values may be shown once. Records with an inconclusive call do not appear. The source made the active and inactive calls. Rule for the calls, unless noted: active = hit-call score of the fitted dose curve at least 0.9, where 1 is the maximum; inactive = score below 0.9.
# How the values were obtained:
# [1] = target: human CYP2D6, CYP2D6 (gene 1565) (UniProt P10635); experiment: NVS_ADME_hCYP2D6: NovaScreen (NVS) CYP450-related Enzyme Activity (ADME) Assay for human CYP2D6 (AID 2283107; active = hit-call score of the fitted dose curve at least 0.9, where 1 is the maximum)
# Method in brief: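 Biochemical fluorescence assay, insect-cell-derived enzyme. Read at 1 h; inhibition taken from loss of signal against acetonitrile. Screened at 10 uM in duplicate, with concentration series for actives.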
# [2] = read-out: E-selectin (Homo sapiens) (UniProt P16581); experiment: BSK_SAg_Eselectin: BioMAP Diversity Plus: SAg Assay for Eselectin Biomarker Activity (AID 2283091); conditions: primary human HUVEC with PBMC; actives raise or lower the signal
# Method in brief: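 Endpoint values derive from bidirectional fitting relative to DMSO, using ELISA-measured E-selectin in a human vascular co-culture (umbilical vein endothelium plus PBMC) sampled 24 h after dosing.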
# [3] = read-out: Monokine induced gamma interferon (MIG), CXCL9 (gene 4283); experiment: BSK_SAg_MIG: BioMAP Diversity Plus: SAg Assay for Monokine induced gamma interferon (MIG) Biomarker Activity (AID 2283092); conditions: primary human HUVEC with PBMC; actives raise or lower the signal
# Method in brief: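 Measures CXCL9 protein by ELISA in a human vascular primary-cell co-culture (umbilical vein endothelium with PBMC) 24 h after chemical addition. Activity is scored up or down from the DMSO control.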
# [4] = BSK_SAg_PBMCCytotoxicity: PBMC Cytotoxicity Assessment in the BioMAP Diversity Plus: SAg Assay (AID 2283093); conditions: primary human HUVEC with PBMC;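 note: PBMC viability measured as Alamar Blue reduction fluorescence at 546/580 nm; fitted both ways against DMSO so a hit may be loss or gain of signal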;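 for AC50: PBMC superantigen activated with SEB plus TSST-1 one hour after compound addition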
# Method in brief: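 HUVEC/PBMC co-culture; PBMC exposed to chemical 1 h before SEB and TSST-1 activation (20 ng/mL each), incubated 90 h, then Alamar Blue 6 h, fluorescence 546/580 nm. Bidirectional fit versus DMSO baseline.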
# [5] = read-out: Interleukin-8 (IL8), CXCL8 (gene 3576); experiment: BSK_SAg_IL8: BioMAP Diversity Plus: SAg Assay for Interleukin-8 (IL8) Biomarker Activity (AID 2283094); conditions: primary human HUVEC with PBMC; actives raise or lower the signal
# Method in brief: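 Human umbilical vein endothelial cells co-cultured with PBMC, stimulated with superantigen; IL-8 measured by ELISA 24 h after chemical dosing. Bidirectional fitting versus DMSO; SRB staining in parallel cultures tracks cytotoxicity.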
# [6] = BSK_SAg_Proliferation: Cell Proliferation Assessment in the BioMAP Diversity Plus: SAg Assay (AID 2283095); conditions: primary human HUVEC with PBMC
# Method in brief: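 Human umbilical vein endothelial cells co-cultured with PBMC; sulforhodamine B total-protein staining (0.1% SRB after 10% TCA fixation, absorbance 560 nm) at 96 h in sub-confluent culture. Fitted bidirectionally against DMSO.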
# [7] = BSK_SAg_SRB: Viability Assessment in the BioMAP Diversity Plus: SAg Assay (AID 2283096); conditions: primary human HUVEC with PBMC;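 note: cells read one day after compound addition; hits may be either gain or loss of signal compared with DMSO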
# Method in brief: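 Human umbilical vein endothelial cells co-cultured with PBMC, read 24 h after compound dosing. Total protein measured by sulforhodamine B staining (0.1% SRB after 10% TCA fixation, absorbance 560 nm); bidirectional fit versus DMSO baseline.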
# [8] = target: human CYP19A1, CYP19A1 (gene 1588) (UniProt P11511); experiment: NVS_ADME_hCYP19A1: NovaScreen (NVS) CYP450-related Enzyme Activity (ADME) Assay for human CYP19A1 (AID 2283098; active = hit-call score of the fitted dose curve at least 0.9, where 1 is the maximum;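 for AC50: potency for inhibitors seen as loss of fluorescent enzyme signal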)
# Method in brief: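 Recombinant enzyme in a cell-free format, read 0.5 h after dosing by fluorescence from a fluorogenic substrate. Loss of signal was fitted against acetonitrile as baseline. Primary screen in duplicate at 10 uM, actives then tested in concentration series.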
# [9] = target: human CYP1A1, CYP1A1 (gene 1543) (UniProt P04798); experiment: NVS_ADME_hCYP1A1: NovaScreen (NVS) CYP450-related Enzyme Activity (ADME) Assay for human CYP1A1 (AID 2283100; active = hit-call score of the fitted dose curve at least 0.9, where 1 is the maximum)
# Method in brief: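 Inhibition of recombinant CYP1A1 turnover was assessed fluorometrically in a biochemical format 1 h after compound exposure. Testing began at 10 uM in duplicate and progressed to concentration series reaching 20 uM, with on-plate positive and negative controls.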
# Sequence of human CYP2D6, CYP2D6 (gene 1565) (P10635 whole entry, looked up): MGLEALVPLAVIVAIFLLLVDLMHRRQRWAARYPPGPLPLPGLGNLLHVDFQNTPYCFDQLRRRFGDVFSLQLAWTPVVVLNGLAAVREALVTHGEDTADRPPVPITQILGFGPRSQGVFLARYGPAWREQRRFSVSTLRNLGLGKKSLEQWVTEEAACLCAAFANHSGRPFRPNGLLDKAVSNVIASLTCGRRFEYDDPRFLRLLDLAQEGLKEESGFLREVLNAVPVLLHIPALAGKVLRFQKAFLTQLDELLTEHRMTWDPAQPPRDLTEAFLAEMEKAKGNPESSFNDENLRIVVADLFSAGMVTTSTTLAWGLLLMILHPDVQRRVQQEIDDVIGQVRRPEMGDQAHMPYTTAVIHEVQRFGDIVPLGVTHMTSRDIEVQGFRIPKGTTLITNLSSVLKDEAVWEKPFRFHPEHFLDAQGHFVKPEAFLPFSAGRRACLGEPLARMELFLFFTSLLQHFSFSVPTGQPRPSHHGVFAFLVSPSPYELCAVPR
# Sequence of E-selectin (Homo sapiens) (P16581 whole entry, looked up): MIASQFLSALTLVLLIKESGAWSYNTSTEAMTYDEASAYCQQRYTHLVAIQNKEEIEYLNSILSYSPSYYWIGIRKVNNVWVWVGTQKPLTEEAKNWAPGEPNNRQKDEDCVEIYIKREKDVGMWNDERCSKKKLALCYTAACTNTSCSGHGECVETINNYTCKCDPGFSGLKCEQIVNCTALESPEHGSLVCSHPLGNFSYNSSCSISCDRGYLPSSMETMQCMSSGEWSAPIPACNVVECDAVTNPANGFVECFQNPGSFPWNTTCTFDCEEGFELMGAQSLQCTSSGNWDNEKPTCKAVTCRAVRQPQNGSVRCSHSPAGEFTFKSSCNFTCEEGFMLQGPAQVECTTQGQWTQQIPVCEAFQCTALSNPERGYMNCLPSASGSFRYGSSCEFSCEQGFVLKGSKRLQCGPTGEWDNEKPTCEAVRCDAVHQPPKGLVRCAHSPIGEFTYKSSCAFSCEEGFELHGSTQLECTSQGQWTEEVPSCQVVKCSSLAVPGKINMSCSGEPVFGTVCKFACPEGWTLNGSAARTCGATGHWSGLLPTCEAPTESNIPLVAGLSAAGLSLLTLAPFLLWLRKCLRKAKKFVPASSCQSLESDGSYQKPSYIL
# Sequence of human CYP19A1, CYP19A1 (gene 1588) (P11511 whole entry, looked up): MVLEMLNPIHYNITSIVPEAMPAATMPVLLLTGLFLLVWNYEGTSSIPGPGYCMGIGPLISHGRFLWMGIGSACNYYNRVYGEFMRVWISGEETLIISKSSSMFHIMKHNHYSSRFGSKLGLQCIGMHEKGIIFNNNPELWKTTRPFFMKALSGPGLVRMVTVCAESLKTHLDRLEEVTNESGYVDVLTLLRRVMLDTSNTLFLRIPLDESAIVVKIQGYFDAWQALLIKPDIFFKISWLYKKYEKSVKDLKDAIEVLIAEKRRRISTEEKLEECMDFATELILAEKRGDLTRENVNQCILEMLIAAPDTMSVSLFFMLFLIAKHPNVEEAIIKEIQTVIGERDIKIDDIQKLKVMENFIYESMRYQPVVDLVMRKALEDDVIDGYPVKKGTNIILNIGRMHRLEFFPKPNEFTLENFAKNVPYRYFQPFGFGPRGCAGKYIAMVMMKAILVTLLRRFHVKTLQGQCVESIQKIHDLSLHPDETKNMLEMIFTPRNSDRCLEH
# Sequence of human CYP1A1, CYP1A1 (gene 1543) (P04798 whole entry, looked up): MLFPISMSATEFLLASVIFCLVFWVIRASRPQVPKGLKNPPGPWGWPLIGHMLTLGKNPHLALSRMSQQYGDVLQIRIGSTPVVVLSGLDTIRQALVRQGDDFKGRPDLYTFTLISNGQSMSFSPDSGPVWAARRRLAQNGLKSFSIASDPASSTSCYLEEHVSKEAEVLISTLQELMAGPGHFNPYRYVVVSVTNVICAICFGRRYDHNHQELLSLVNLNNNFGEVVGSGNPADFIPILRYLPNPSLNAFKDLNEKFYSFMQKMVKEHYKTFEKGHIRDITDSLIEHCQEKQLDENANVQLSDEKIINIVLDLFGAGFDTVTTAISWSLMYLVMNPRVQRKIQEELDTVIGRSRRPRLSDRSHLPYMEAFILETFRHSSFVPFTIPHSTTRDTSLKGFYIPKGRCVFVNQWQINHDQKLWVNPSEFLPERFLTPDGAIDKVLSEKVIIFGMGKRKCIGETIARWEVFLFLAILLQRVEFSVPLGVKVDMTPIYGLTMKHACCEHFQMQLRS
compound,measurement,setting,value
O=C(c1ccccc1)c1ccc(O)cc1O,AC50,[1],5 µM (active)
O=C1c2c(O)ccc(Nc3ccc(CCO)cc3)c2C(=O)c2c([N+](=O)[O-])ccc(O)c21,AC50,[1],5 µM (active)
O=C(Cl)C(F)(F)C(F)(F)C(F)(F)C(F)(F)C(F)(F)C(F)(F)F,outcome,[2],inactive
same,outcome,[3],inactive
same,outcome,[4],inactive
same,outcome,[5],inactive
same,outcome,[6],inactive
same,outcome,[7],inactive
O=C(F)C1(F)C(F)(F)C(F)(F)C(F)(F)C(F)(F)C1(F)F,outcome,[2],inactive
same,outcome,[3],inactive
same,outcome,[4],inactive
same,outcome,[5],inactive
same,outcome,[6],inactive
same,outcome,[7],inactive
OCC(O)CC(F)(F)C(F)(F)C(F)(F)C(F)(F)F (stereo not given),outcome,[2],inactive
same,outcome,[3],inactive
same,outcome,[4],inactive
same,outcome,[5],inactive
same,outcome,[6],inactive
same,outcome,[7],inactive
CC(C)CCCC(C)CCO (stereo not given),AC50,[2],20 µM (active)
same,outcome,[3],inactive
same,AC50,[4],30.6 µM (active)
same,outcome,[5],inactive
same,AC50,[6],20 µM (active)
same,outcome,[7],inactive
OCC(F)(F)C(F)(F)C(F)(F)CO,outcome,[2],inactive
same,outcome,[3],inactive
same,outcome,[4],inactive
same,outcome,[5],inactive
same,outcome,[6],inactive
same,outcome,[7],inactive
CC(C)Nc1ccc(NC(C)C)c2c1C(=O)c1ccccc1C2=O,AC50,[8],3.18 µM (active)
Cc1cc(C)c(O)c(C(C)(C)C)c1,AC50,[2],28.8 µM (active)
same,outcome,[3],inactive
same,AC50,[4],31.7 µM (active)
same,outcome,[5],inactive
same,AC50,[6],31.2 µM (active)
same,AC50,[7],35.1 µM (active)
NC(=O)C(F)(F)C(F)(F)C(F)(F)C(F)F,outcome,[2],inactive
same,outcome,[3],inactive
same,outcome,[4],inactive
same,outcome,[5],inactive
same,outcome,[6],inactive
same,outcome,[7],inactive
Cc1cnccn1,outcome,[2],inactive
same,outcome,[3],inactive
same,outcome,[4],inactive
same,outcome,[5],inactive
same,outcome,[6],inactive
same,outcome,[7],inactive
CC1=CC2C3C=CC(C3)C2C1C (stereo not given),outcome,[2],inactive
same,outcome,[3],inactive
same,outcome,[4],inactive
same,outcome,[5],inactive
same,outcome,[6],inactive
same,outcome,[7],inactive
same,AC50,[1],2.84 µM (active)
C[C@]12CC[C@H]3C(=CCc4cc(O)ccc43)[C@@H]1CCC2=O,outcome,[2],inactive
same,outcome,[3],inactive
same,outcome,[4],inactive
same,outcome,[5],inactive
same,outcome,[6],inactive
same,outcome,[7],inactive
same,outcome,[1],inactive
CCN(CCO)S(=O)(=O)C(F)(F)C(F)(F)C(F)(F)C(F)(F)C(F)(F)C(F)(F)C(F)(F)C(F)(F)F,outcome,[2],inactive
same,outcome,[3],inactive
same,AC50,[4],39.9 µM (active) and 22.9 µM (active)
same,outcome,[5],inactive
same,AC50,[6],23.6 µM (active) and 18.6 µM (active)
same,AC50,[7],30 µM (active) and 27.9 µM (active)
NC(=O)C(F)(F)C(F)(F)C(F)(F)F,outcome,[2],inactive
same,outcome,[3],inactive
same,outcome,[4],inactive
same,outcome,[5],inactive
same,outcome,[6],inactive
same,outcome,[7],inactive
OCC(O)CC(F)(F)C(F)(F)C(F)(F)C(F)(F)C(F)(F)C(F)(F)C(F)(F)C(F)(F)F (stereo not given),outcome,[2],inactive
same,outcome,[3],inactive
same,outcome,[4],inactive
same,outcome,[5],inactive
same,outcome,[6],inactive
same,outcome,[7],inactive
Cc1ccc(O)c(-n2nc3ccccc3n2)c1,outcome,[2],inactive
same,outcome,[3],inactive
same,outcome,[4],inactive
same,outcome,[5],inactive
same,outcome,[6],inactive
same,outcome,[7],inactive
NC(=O)C(F)(F)C(F)(F)C(F)(F)C(F)(F)C(F)(F)C(F)(F)C(F)(F)F,outcome,[2],inactive
same,outcome,[3],inactive
same,outcome,[4],inactive
same,outcome,[5],inactive
same,outcome,[6],inactive
same,outcome,[7],inactive
CO[Si](C)(CCC(F)(F)C(F)(F)C(F)(F)C(F)(F)C(F)(F)C(F)(F)F)OC,outcome,[2],inactive
same,outcome,[3],inactive
same,outcome,[4],inactive
same,outcome,[5],inactive
same,outcome,[6],inactive
same,outcome,[7],inactive
Cc1cc(O)c(C(C)(C)C)cc1C(C)(C)C,AC50,[2],5.34 µM (active)
same,AC50,[3],10.2 µM (active)
same,AC50,[4],3.79 µM (active)
same,AC50,[5],5.33 µM (active)
same,AC50,[6],3.82 µM (active)
same,AC50,[7],6.3 µM (active)
O=C(O)CCC(F)(F)C(F)(F)C(F)(F)F,outcome,[2],inactive
same,outcome,[3],inactive
same,outcome,[4],inactive
same,outcome,[5],inactive
same,outcome,[6],inactive
same,outcome,[7],inactive
CN(C(=O)C(F)(F)C(F)(F)C(F)(F)F)[Si](C)(C)C,outcome,[2],inactive
same,outcome,[3],inactive
same,outcome,[4],inactive
same,outcome,[5],inactive
same,outcome,[6],inactive
same,outcome,[7],inactive
CCOC(OCC)OCC,outcome,[8],inactive
CCc1cc(Cc2cc(CC)c(N)c(CC)c2)cc(CC)c1N,AC50,[8],1.7 µM (active)
CCN=C1C=CC(=C(c2ccc(N(CC)CC)cc2)c2ccc(N(CC)CC)cc2)c2ccccc21,AC50,[2],1.45 µM (active) and 1.11 µM (active)
same,AC50,[3],1.82 µM (active) and 1.55 µM (active)
same,AC50,[4],2.52 µM (active) and 2.57 µM (active)
same,AC50,[5],1.47 µM (active) and 1.15 µM (active)
same,AC50,[6],419 nM (active) and 401 nM (active)
same,AC50,[7],1.78 µM (active) and 2.37 µM (active)
OCC(F)(F)C(F)(F)C(F)(F)C(F)(F)C(F)(F)C(F)(F)CO,outcome,[2],inactive
same,outcome,[3],inactive
same,outcome,[4],inactive
same,outcome,[5],inactive
same,outcome,[6],inactive
same,outcome,[7],inactive
NCC(F)(F)C(F)(F)C(F)(F)C(F)(F)C(F)(F)C(F)(F)C(F)(F)C(F)(F)F,outcome,[2],inactive
same,outcome,[3],inactive
same,outcome,[4],inactive
same,outcome,[5],inactive
same,outcome,[6],inactive
same,outcome,[7],inactive
NC(=O)C(F)(F)C(F)(F)C(F)(F)C(F)(F)C(N)=O,outcome,[2],inactive
same,outcome,[3],inactive
same,outcome,[4],inactive
same,outcome,[5],inactive
same,outcome,[6],inactive
same,outcome,[7],inactive
O=C(Cl)C(F)(F)C(F)(F)C(F)(F)C(F)(F)C(F)(F)C(F)(F)C(F)(F)F,outcome,[2],inactive
same,outcome,[3],inactive
same,outcome,[4],inactive
same,outcome,[5],inactive
same,outcome,[6],inactive
same,outcome,[7],inactive
CCCCCCCCn1sc(Cl)c(Cl)c1=O,outcome,[9],inactive
O=C(O)C(F)(F)OC(F)(F)C(F)(F)OC(F)(F)C(F)(F)OC(F)(F)F,outcome,[2],inactive
same,outcome,[3],inactive
same,outcome,[4],inactive
same,outcome,[5],inactive
same,outcome,[6],inactive
same,outcome,[7],inactive
CCN(CC)c1ccc(N=Nc2ccccc2)cc1,AC50,[2],13.8 µM (active)
same,outcome,[3],inactive
same,AC50,[4],20 µM (active)
same,AC50,[5],29.4 µM (active)
same,AC50,[6],12.7 µM (active)
same,AC50,[7],29.5 µM (active)
CCN(CC)c1ccc(C=O)c(O)c1,outcome,[2],inactive
same,outcome,[3],inactive
same,outcome,[4],inactive
same,outcome,[5],inactive
same,outcome,[6],inactive
same,outcome,[7],inactive
CC(C)=CCCC(C)O (stereo not given),outcome,[1],inactive
FC(F)(F)C(F)(F)C(F)(F)C(F)(F)C(F)(F)C(F)(F)CC[Si](Cl)(Cl)Cl,outcome,[2],inactive
same,outcome,[3],inactive
same,outcome,[4],inactive
same,outcome,[5],inactive
same,outcome,[6],inactive
same,outcome,[7],inactive
O=C(O)C(F)(F)C(F)(F)C(F)(F)C(F)(F)C(F)(F)C(F)(F)C(F)F,outcome,[2],inactive
same,outcome,[3],inactive
same,outcome,[4],inactive
same,outcome,[5],inactive
same,outcome,[6],inactive
same,outcome,[7],inactive
FC(F)(F)C(F)(F)C(F)(F)C(F)(F)C(F)(F)C(F)(F)C(F)(F)CCI,outcome,[2],inactive
same,outcome,[3],inactive
same,outcome,[4],inactive
same,outcome,[5],inactive
same,outcome,[6],inactive
same,outcome,[7],inactive
C[Si](Cl)(Cl)CCC(F)(F)C(F)(F)C(F)(F)C(F)(F)C(F)(F)C(F)(F)F,outcome,[2],inactive
same,outcome,[3],inactive
same,outcome,[4],inactive
same,outcome,[5],inactive
same,outcome,[6],inactive
same,outcome,[7],inactive
